Measurements: PubChem BioAssay AID623911 (Vanderbilt High Throughput Screening Facility, 2012)
The campaign covered roughly 2,100 compounds. About 770 (37%) were called active.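 How the source made its calls: active means by-eye trace score of 1 for enhancers or -1 for inhibitors, so actives lie on both sides (some results past the limit were not filed as active); inactive means score 0, or 3 fluorescent, or 4 baseline rise.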 The list shows a part of the results.

Target: G protein-activated inward rectifier potassium channel 2 (Homo sapiens) + G protein-activated inward rectifier potassium channel 1 (Homo sapiens) (UniProt P48051+P48549)
Sequence (P48051 whole entry, looked up): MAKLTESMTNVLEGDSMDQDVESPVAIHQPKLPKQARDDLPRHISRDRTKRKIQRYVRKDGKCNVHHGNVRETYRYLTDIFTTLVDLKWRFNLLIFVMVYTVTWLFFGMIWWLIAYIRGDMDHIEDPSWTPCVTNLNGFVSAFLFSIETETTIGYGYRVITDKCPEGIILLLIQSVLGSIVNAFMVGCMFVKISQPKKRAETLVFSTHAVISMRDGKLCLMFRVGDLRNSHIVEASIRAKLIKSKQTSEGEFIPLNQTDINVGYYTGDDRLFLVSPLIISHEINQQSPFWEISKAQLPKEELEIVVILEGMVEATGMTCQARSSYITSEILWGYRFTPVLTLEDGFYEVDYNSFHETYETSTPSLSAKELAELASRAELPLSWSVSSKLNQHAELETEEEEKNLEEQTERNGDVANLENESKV
Sequence (P48549 whole entry, looked up): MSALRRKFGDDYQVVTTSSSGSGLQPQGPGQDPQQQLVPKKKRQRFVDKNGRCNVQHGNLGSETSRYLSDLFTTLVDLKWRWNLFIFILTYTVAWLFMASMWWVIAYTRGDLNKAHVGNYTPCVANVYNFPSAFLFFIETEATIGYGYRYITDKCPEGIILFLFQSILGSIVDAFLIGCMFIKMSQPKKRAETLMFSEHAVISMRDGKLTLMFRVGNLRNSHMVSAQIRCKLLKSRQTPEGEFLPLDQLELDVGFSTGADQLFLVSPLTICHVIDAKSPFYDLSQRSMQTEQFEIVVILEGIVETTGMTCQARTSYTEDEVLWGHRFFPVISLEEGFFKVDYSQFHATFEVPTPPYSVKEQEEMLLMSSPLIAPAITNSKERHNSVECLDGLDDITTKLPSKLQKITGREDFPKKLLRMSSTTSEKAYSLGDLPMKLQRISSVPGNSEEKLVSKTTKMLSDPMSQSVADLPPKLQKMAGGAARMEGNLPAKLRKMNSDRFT
Test: GIRK1/2 thallium flux modulators, retest, confirmation, cell-based, HEK293 rmGlu8/hGIRK1/2, FluoZin-2 (AID 623911)
Conditions: HEK293 rmGlu8/hGIRK1/2, thallium flux FluoZin-2; actives lie on both sides; glutamate co-added at its EC20 level

Manual score, inactive:
CCCn1c(SC(C(=O)Nc2cc(C)ccc2OC)c2ccccc2)nc2ccccc2c1=O (stereo not drawn) 0
Cc1ccc(NC(=O)c2ccc(COc3ccc4c(c3)CCC4)cc2)c(C)c1 0
O=S(=O)(Nc1ccccc1N1CCCCC1)c1ccc(Cl)s1 0
CCOC(=O)N/N=C/c1c(C)nn(-c2ccccc2Cl)c1Cl 0
Cc1ccc(NC(=O)CSc2nccn2C)cc1S(=O)(=O)N1CCOCC1 0
CCCCCNc1nc(-c2ccccc2)cs1 0
O=C(CC(=O)c1cc(Cl)ccc1O)c1ccccc1 0
CC(C)OC(=O)/C(=C/c1cccnc1)NC(=O)c1ccccc1 0
CCOC(=O)c1cccc(-n2c(C)cc(C=O)c2C)c1 0
Cc1ccc(C(=O)N/N=C/C2=Cc3ccccc3OC2C)cc1 (stereo not drawn) 0
Cc1ccc(C2CC2C(=O)NNC(=S)Nc2ccc(Cl)cc2)cc1 (stereo not drawn) 0
COC(=O)C1CCCN1C(=O)c1cccs1 (stereo not drawn) 0
Cc1cccc(NC(=S)NC(=O)CCc2ccccc2)c1 0
O=C(Nc1ccc(N2CCCCC2)c(Cl)c1)c1ncn[nH]1 0
COc1cc(OC)cc(C(=O)NC(=S)NCCc2ccccc2)c1 0
O=C1OCCC1Sc1nc2cc(Cl)ccc2n1Cc1ccccc1 (stereo not drawn) 0
O=C1NC(=O)/C(=C\c2ccccc2Oc2ccc(F)c(F)c2)S1 0
CCN(C(=O)c1cc(Cl)ccc1OC)C1CCCCC1 -0.5
CCOc1ccc(Nc2ncnc(N)n2)cc1 1.5
Cn1cc(S(=O)(=O)Nc2ccc(F)cc2F)c(=O)n(C)c1=O 0
CN(C)S(=O)(=O)c1cccc(NC(=O)COc2cccc(C#N)c2)c1 0
FC(F)(F)c1cccc(N2CCN(C(=S)NC3CCCCC3)CC2)c1 0
CCCC(=O)Nc1ccc(NC(=O)C23CC4CC(CC(C4)C2)C3)cn1 0
CCNC(=S)N/N=C/c1c(Cl)cccc1Cl 0.5
CCN(C(=O)COc1cc(=O)n(CC)c2ccccc12)c1cc(Cl)ccc1OC -0.5
C=CCOn1c(=O)c(-c2cccs2)[n+]([O-])c2ccccc21 3
CCOC(=O)C(C)Sc1nc2c(cnn2-c2ccc(C)cc2)c(=O)[nH]1 (stereo not drawn) 0
O=C(CSc1nc2ccc(Cl)cc2[nH]1)Nc1ccc2c(c1)CCC2 0
O=C(/C=C/c1ccc(Cl)cc1)NC(=S)NN1CCCCC1c1cccnc1 (stereo not drawn) 0
COc1ccc(Nc2nc(C)cc(C)c2C#N)cc1OC 0
Cc1ccccc1C(=O)N/N=C/c1ccc([N+](=O)[O-])s1 0
CC(C)COc1ccc(Cc2cnc(N)nc2N)cc1 0
COCC(C)OC(=O)c1c(N)n(CC(C)C)c2nc3ccccc3nc12 (stereo not drawn) 0
COc1ccccc1C(=O)NNC(=S)NC(=O)c1sc2ccccc2c1Cl 0.5
CN(c1ccc(OCC(=O)OCC(=O)Nc2ccccc2F)cc1)S(=O)(=O)c1cccs1 0
CCCCCCn1c(=O)[nH]c2nc3cc(N)ccc3nc2c1=O 3
Cc1nccn1CCc1nc(N)nc(N)n1 0
CC1CCN(c2ccc(/C=N/n3nnnc3N)cc2[N+](=O)[O-])CC1 0
COc1cc(/C=C2/C(=O)N=C(N)N2C)cc(OC)c1OC 0
CC(C)CCNC(=O)C(C)N(C(=O)Cn1nnc(-c2ccc(F)cc2)n1)C1CCCC1 (stereo not drawn) 0.5
COc1cc(/C=C(/C#N)c2ccc(F)cc2)ccc1OCc1ccc(C(=O)O)o1 0
O=C(NC(=S)N1CCN(c2ccc(F)cc2)CC1)C12CC3CC(CC(C3)C1)C2 0
CCn1c(CCNC(=O)c2cccs2)nnc1SCC(=O)Nc1ccc(Cl)cc1 0
CCN(C(=O)CN1CCN(c2ccccc2O)CC1)c1c(N)n(Cc2ccccc2)c(=O)[nH]c1=O 0
COc1cccc(CNCCNC(=O)c2ccco2)c1OC 0
O=c1[nH]c2ccccc2n1CCC1CCCCC1 0
O=C(Nc1ccccc1N1CCCCC1)c1ccccc1F 0
CC1CCC(n2c(=S)[nH]c3ccccc3c2=O)CC1 (stereo not drawn) 0.5
COc1ccc(NC(=S)SC)cc1OC 0
COc1ccc(C(OC(=O)c2cccs2)C(=O)NCC2CCCO2)cc1 (stereo not drawn) 0
CCc1ccc(NCc2cc3c(C)nn(-c4ccccc4)c3[nH]c2=O)cc1 0
CC1=NN(C(N)=S)C(=O)C1N=Nc1ccc(C)cc1C (stereo not drawn) 0.5
COC(=O)c1cc(NC(=O)c2ccoc2C)cc(C(=O)OC)c1 0
CCCC(=O)n1nc(-c2ccccc2)nc1N 0
Oc1[nH]c2ccccc2c1N=NC(=S)NCC1CCCO1 (stereo not drawn) 0.5
S=C(Nc1ccccc1)Nc1cc(Cl)ccc1Oc1ccccc1 0
CCOC(=O)/C(=C\C=C1/Sc2cc(OCC)c(OCC)cc2N1CC)C(C)=O 3
Cc1ccccc1Nc1nc2nonc2nc1N1CCOCC1 0
Cc1nc(N2CCN(C(=O)COc3ccccc3)CC2)c2c(C)c(C)sc2n1 -0.5
CN1CCN(C(=S)NC(=O)/C=C/c2cccc3ccccc23)CC1 0
CCCCC(=O)Nc1ncc2c(n1)CC(C)(C)CC2=O 0
Cc1ccccc1C(=O)NC(=S)Nc1sc2c(c1C#N)CCCC2 0
CCc1nc(SCc2ccc(F)cc2)[nH]c(=O)c1C#N 3
CC(C)c1ccc2occ(-c3nn[nH]n3)c(=O)c2c1 0
CCC(C)NC(=O)CSc1nc2ccccc2c(=O)n1Cc1ccc(OC)cc1 (stereo not drawn) 0

Manual score, active:
OCCCN=c1cc(-c2ccccc2)oc2ccc(Cl)cc12 -1
Cc1ccc(OCC(O)Cn2c(=N)n(CCN3CCCCC3)c3ccccc32)cc1 (stereo not drawn) -1
Cc1ccc2cccc(Oc3nnnn3-c3ccccc3)c2n1 -1
Cc1oc(-c2ccccc2)nc1CS(=O)CC(=O)O (stereo not drawn) 1
COc1ccccc1C(=O)NNC(=S)NC(=O)c1ccco1 1
COc1ccc(C(=O)NC(=S)NCCO)cc1Br 1
Cc1onc(-c2ccccc2)c1C(=O)NNC(=S)NC(=O)c1ccc(Br)cc1 1
COCCNC(=O)CN1C(=O)CSc2ncccc21 1
COc1cc(Cl)cc2c1Sc1ccccc1/C2=C/CCN(C)C -1
COc1cc(CNCCc2c[nH]c3ccccc23)ccc1OCc1ccc(F)cc1 -1
O=C(Nc1ccc(Cl)cc1)NC1CCCCC1Cc1ccco1 (stereo not drawn) 1
CCc1nc(SCC(=O)N2CC(=O)Nc3ccccc32)c2c(C)c(C)sc2n1 1
CCOC(=O)C1CCCN(c2ncnc3c2oc2ccccc23)C1 (stereo not drawn) -1
Fc1ccc2nc(-c3ccccc3)nc(SCc3nnc(-c4ccccc4)o3)c2c1 1
Cc1sc2ncnc(N(C)Cc3cccs3)c2c1C -1
C=CCn1c(=S)[nH]c2sc3c(c2c1=O)CCC3 1
CCOC(=O)c1c(NC(=O)CSc2nnc(-c3ccncc3)n2Cc2ccco2)sc(C(C)=O)c1C -1
CN(C)CCNC(=O)c1ccc2c(c1)N(Cc1ccc(F)cc1)CCS2 -1
CC1CCN(CC(O)COC2CCC(C(C)(C)C)CC2)CC1 (stereo not drawn) -1
CCCCCC(=O)NC(=S)NNC(=O)c1ccc([N+](=O)[O-])cc1 1
O=C(NC(Nc1nc2ccc([N+](=O)[O-])cc2s1)(C(F)(F)F)C(F)(F)F)c1ccccc1 1
Cc1cc(NC(=O)CSc2nc(C3CC3)nc3sc(C)c(C)c23)no1 1
O=C(NC(=S)N1CCN(Cc2ccc3c(c2)OCO3)CC1)c1ccc(Cl)cc1 1
COc1ccc(-c2nnc(Nc3nc4c(OC)cccc4s3)o2)cc1 1
CN1CCN(CC(=O)N2c3ccccc3C(C)(c3ccccc3)CC2(C)C)CC1 (stereo not drawn) -1
O=C(NNC(=S)Nc1cccc2ccccc12)c1cccc(Br)c1 1
O=C(NN=c1c(=O)c2ccccc2c1=O)c1ccccc1 1
CCOC(=O)c1ccccc1NC(=O)CSc1nnc(Cc2cccn2C)n1-c1ccc(F)cc1 -1
O=C(NC(=S)N1CCCc2ccccc21)c1ccc([N+](=O)[O-])cc1 1
CCOC(=O)Cc1csc(NC(=S)NC(=O)c2ccccc2Br)n1 1
COc1ccc(/C=N/n2c(-c3cccs3)n[nH]c2=S)cc1 1
Cc1ccc(C(=O)CC(=O)COc2ccc(Cl)cc2C)cc1 1
COC(=O)c1sc(NC(=S)NC(=O)c2ccccc2)nc1C 1
Cc1ccc2nsnc2c1S(=O)(=O)Nc1cccc2nsnc12 1
Cc1ccc(NC(=S)c2nc3ccccc3[nH]2)cc1 1
CN(C)c1nc2ccccc2c(N)c1-c1ccccc1 -1
O=C(NC(=S)Nc1ccc(N2CCCCC2)cc1)c1cccs1 1
Cc1cc(C)n(-c2ccc(C(=O)OCC(=O)Nc3ccc(Cl)c(S(=O)(=O)N(C)C)c3)cc2)n1 1
CCc1ccc2c(c1)c(N=NC1=NC(=O)CS1)c(O)n2C 1
O=C(NC(=S)Nc1ccccc1Cl)c1csnn1 1
COc1ccc(/C=C2\N=C(SC)NC2=O)cc1 1
O=C(NNC(=O)c1sccc1-n1cccc1)c1cccc(Cl)c1 1
O=S(=O)(c1ccc(Cl)c(F)c1)N1CCC(c2nc(-c3ccncc3)no2)CC1 1
